An excerpt weighted towards active compounds, which were near 2.7% of everything screened.
mIDH1 inhibitor: qHTS for Inhibitors of mutant isocitrate dehydrogenase 1 (IDH1): qHTS; 390,000 compounds, 0.093% hits; IDH1-R132H enzyme, NADPH consumption, diaphorase/resazurin fluorescence; AID 602179, 2012; Isocitrate dehydrogenase [NADP] cytoplasmic (Homo sapiens), O75874; Potency, µM (doses to about 76.6 µM), for the others: at the top dose activity change, negative = inhibition, usual class: inhibitors; note: potency is the fitted concentration of half-maximal effect; % is set by controls: 0 for no effect and ±100 for the full control effect; nearly all actives have a fitted effect of over 65% in size
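IDH1-R132H (0.5 ug/mL dispensed) in pH 7.5 Tris buffer was preincubated 30 min with compound, then given a substrate mix of 0.016 mM NADPH and 2 mM alpha-KG for 80 min at room temperature; remaining NADPH was read by diaphorase/resazurin fluorescence.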
Nrf2 ARE act: qHTS of Nrf2 Activators; Potency, µM (doses to about 46.1 µM), without a hit: top-dose activation, most hits filed as activators; AID 624171, 2012; 410,000 compounds, 0.31% hits; AREc32 ARE-luciferase reporter (MCF7-derived line), luminescence, 24 h; note: potency is the fitted concentration of half-maximal effect; % of control where 0% means no effect; nearly all actives have a fitted effect of over 65% in size
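AREc32 cells carrying an ARE-driven firefly luciferase reporter were seeded at 1000 cells/well in OPTI-MEM with 5% FBS, then exposed to compound for 24 hr at 37 deg C. Luminescence was read with Steady-Glo after 30 min at RT.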
12-LOX inh: Primary qHTS assay for inhibitors of human arachidonate 12S-lipoxygenase (ALOX12): Round 2 | Polyunsaturated fatty acid lipoxygenase ALOX12 (Homo sapiens), P18054 | purified 12hLO, xylenol orange hydroperoxide absorbance | Potency, µM (series often up to 108 µM), without a hit: at the highest dose activity change, negative = inhibition, usual class: inhibitors | 580,000 compounds, 1.1% hits; note: potency is the fitted concentration of half-maximal effect; % is set by controls: 0 for no effect and ±100 for the full control effect
Target sequence (P18054 whole entry, looked up): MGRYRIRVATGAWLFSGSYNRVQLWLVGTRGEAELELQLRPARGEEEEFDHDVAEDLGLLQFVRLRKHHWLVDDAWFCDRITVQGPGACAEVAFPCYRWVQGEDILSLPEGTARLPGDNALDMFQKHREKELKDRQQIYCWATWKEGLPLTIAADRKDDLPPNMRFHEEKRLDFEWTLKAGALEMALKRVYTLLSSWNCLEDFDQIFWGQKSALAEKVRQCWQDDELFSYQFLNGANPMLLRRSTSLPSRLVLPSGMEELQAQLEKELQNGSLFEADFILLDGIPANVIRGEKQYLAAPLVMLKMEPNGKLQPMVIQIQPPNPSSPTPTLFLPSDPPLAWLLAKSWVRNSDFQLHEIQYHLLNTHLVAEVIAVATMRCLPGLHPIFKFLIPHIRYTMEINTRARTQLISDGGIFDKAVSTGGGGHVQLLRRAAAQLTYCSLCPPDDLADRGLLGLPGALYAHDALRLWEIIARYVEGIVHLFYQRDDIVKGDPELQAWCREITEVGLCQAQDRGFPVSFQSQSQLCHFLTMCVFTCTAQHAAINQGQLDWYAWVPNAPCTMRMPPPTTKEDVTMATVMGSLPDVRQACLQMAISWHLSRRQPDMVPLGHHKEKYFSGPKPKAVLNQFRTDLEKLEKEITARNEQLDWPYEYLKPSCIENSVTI
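Hydroperoxide product was detected by ferrous iron/xylenol orange as the 573 to 405 nm absorbance ratio. Arachidonic acid at 40 uM (final) was turned over for 30 min at room temperature by 150 nM human 12hLO, pH 7.0 Hepes buffer, after 15 min compound preincubation.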
LDHA inh: qHTS assay for inhibitors of human lactate dehydrogenase | L-lactate dehydrogenase A chain (Homo sapiens), P00338 | purified LDHA, NADH/diaphorase-resazurin fluorescence; active compounds read low | activity change, % (values are at about 110 or 230 µM) | 480,000 compounds, 0.15% hits; in the data active = activity change below about -30%; inconclusive = mostly about -25% to -30%;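 note: plate controls were DMSO wells for no effect and wells without enzyme for full effect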
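Human LDH5 (2 nM) was incubated with 0.06 mM NADH and 0.2 mM pyruvate for 5 min at room temperature in Tris pH 7.4. Remaining NADH was coupled through diaphorase/resazurin, and resorufin fluorescence was read at 0 and 20 min.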
Nrf2 inh: Nrf2 qHTS screen for inhibitors; 360,000 compounds, 2.1% hits; Potency, µM (titrated, usually from 46 µM), inactives show at the highest dose activity change, negative = inhibition, usual class: inhibitors; A549 ARE-Fluc reporter, luciferase luminescence, 18-24 h; note: potency is the fitted concentration of half-maximal effect; % is set by controls: 0 for no effect and ±100 for the full control effect; nearly all actives have a fitted effect of over 60% in size
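A549 ARE_Fluc cells (5000/well, 5% FBS OPTI-MEM) pre-incubated 2 h, then treated with compounds 18-24 h at 37C/5% CO2 in concentration-response. CellTiter-Fluor viability read first; BugLite luciferase luminescence after 15 min at room temperature gives Nrf2 activity.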
A549 viability: Nrf2 qHTS screen for inhibitors: counterscreen for cytotoxicity | A549 ARE-Fluc cells, CellTiter-Fluor viability, 18-24 h | Potency, µM (doses to about 46 µM), for the others: at the highest dose activity change, negative = cytotoxicity, actives largely listed as inhibitors | 390,000 compounds, 0.16% hits; note: potency is the fitted concentration of half-maximal effect; % is set by controls: 0 for no effect and ±100 for the full control effect
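A549 ARE_Fluc cells in 5% FBS OPTI-MEM were exposed to compounds in concentration-response for 18-24 h at 37 deg C. Viability was read by CellTiter-Fluor fluorescence (Ex 405/Em 525) after 30 min, before the luciferase read.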
Numbers without * were called inactive; ? = inconclusive; · = no result given; ! = a repeat was not active; [ ] = another dose, or the depositor's remark. Unless noted, calls come from the whole dose curve; as a rule, active = well fitted curve in the direction sought with a large enough effect; inconclusive = small, poorly fitted or top-dose-only effect, or another doubt; inactive = no such curve, though single readings can be large; an effect the other way counts as inactive or inconclusive.

SMILES	mIDH1 inhibitor	Nrf2 ARE act	12-LOX inh	LDHA inh	Nrf2 inh	A549 viability
O=S(=O)(c1ccc(Oc2ncnc3scc(-c4ccccc4)c23)cc1)N1CCOCC1	-5%	4%	58%	-5	16µM*	-5%
Cc1cc(C)c(C)c(S(=O)(=O)N2CCN(C(=O)c3ccccc3OCc3c(C)noc3C)CC2)c1C	0%	0%	4%	-2	18µM*	-26%
O=C(NCc1cccnc1)C(=O)c1cn(CC(=O)N2CCOCC2)c2ccccc12	·	·	32%	2	·	·
Cc1cc(C)cc(S(=O)(=O)c2cnc3ccccc3n2)c1	5%	22µM*	-4%	-3	9%	-4%
S=C(Nc1ccccn1)c1ccccn1	3%	?	4.5µM*	-2	?	-5%
Cc1nc2ccc(NS(=O)(=O)c3ccc(F)c(F)c3)cc2s1	-1%	2%	?	1	16µM*	3%
O=C(CCN1C(=O)/C(=C/c2ccccc2Cl)SC1=S)NNC(=O)c1cccnc1	7%	9%	5%	-4	4%	-4%
COc1ccc(CCNC(=O)CCc2c(C)nc3cc(-c4cccc(F)c4)nn3c2C)cc1OC	12%	0%	0%	-2	-13%	0%
CC1CCc2c(nc3ccc4ccccc4c3c2-c2cccc(O)c2)C1 (centres undefined)	·	·	4.5µM*	29	·	·
CCCc1noc(-c2ccn3c(CNC(=O)Cc4cccc(F)c4)nnc3c2)n1	·	·	1%	·	·	·
COc1cccc(NC(=O)c2nnn(Cc3nc(-c4ccc(OC(C)C)cc4)oc3C)c2N)c1	·	·	2%	11	·	·
O=S(=O)(c1ccc(Cl)cc1)c1cnc2ccccc2n1	-4%	?	0%	-2	?	-3%
COc1ccc(NC(=O)Cn2c(=O)cc(C)c3c(C)nn(C)c32)cc1	4%	1%	?	-2	·	-1%
CCC(C)NC(=S)Nc1ccc(C(=O)OC)cc1 (centres undefined)	10%	0%	-21%	-4	18µM*	-19%
Cc1ccccc1OCCCCn1c(CCNC(=O)C(C)(C)C)nc2ccccc21	6%	3%	-5%	0	23µM*	-25%
CCNc1cc(N2CCC(CCC(=O)NC3CCCC3)CC2)ncn1	·	·	4%	·	·	·
Cc1cc(C)c(C(=O)NC2CCCc3c2cnn3-c2cccc(C)c2C)o1 (centres undefined)	-10%	0%	-5%	-9	?	-13%
COc1ccc(CCNc2ncnc3cc(OC)c(OC)cc23)cc1OC	-1%	1%	3%	1	21µM*	-2%
Cc1cccc(NC(=S)NCCC(c2ccccc2)c2ccccc2)c1	2%	-1%	35µM*	-7	-20%	10%
CC(=O)C1=C(C)N(Cc2ccccc2)C(=O)N[C@H]1c1cccc(F)c1	16%	4%	-14%	6	15%	-3%
Cc1cc(C(=O)O)ccc1NCc1ccncc1	8%	0%	0%	-6	-8%	-1%
Cc1ccc(-c2nc3ccccc3n3nnnc23)cc1	0%	1%	10%	-1	?	7%
Fc1ccccc1CSCc1ccc(-c2nc(-c3ccc4c(c3)OCO4)no2)o1	·	·	?	-6	·	·
CCCn1c(=O)c(C(=O)NCC2CCCO2)c(O)c2ccccc21 (centres undefined)	0%	0%	-1%	8	-8%	-1%
Cc1ccc(-c2ccc(O)c(C)c2)cc1	·	·	?	9	·	·
SMILES	mIDH1 inhibitor	Nrf2 ARE act	12-LOX inh	LDHA inh	Nrf2 inh	A549 viability
Cc1ccc(-c2nc3c(Cl)cc(C(F)(F)F)cn3c2Cc2ccccc2)cc1	·	1%	?	-1	·	·
CCOC(=O)C1C(=O)C=C(c2ccccc2)CC1c1ccccc1 (centres undefined)	2%	8%	8%	-5	?	-14%
CCN(CC)C(=O)CSc1nn(CC)c2nc3c(c(=O)n12)C(C)(CC)Cc1ccccc1-3 (centres undefined)	·	·	19%	1	·	·
CC1Sc2ccc(S(=O)(=O)N3CCC(C(=O)NCCc4ccccc4)CC3)cc2NC1=O (centres undefined)	0%	2%	-8%	-1	-28%	0%
N#Cc1cccnc1Sc1ccc(F)c(Cl)c1	·	·	?	0	·	·
N#C/C(=C/c1ccccc1)C(=O)OCC(=O)N1CCc2ccccc2C1	·	·	?	-2	·	·
Cc1noc(-c2ccc(OC3CN(C(=O)Cc4cccs4)C3)cc2)n1	·	·	7.1µM*	·	·	·
Cc1ccc(-c2cc(C(=O)OC(C)C(=O)NC3CCCC3)c3ccccc3n2)o1 (centres undefined)	·	·	6.3µM*	4	·	·
CCCCCCCCCCCCCCCCC	·	·	7%[176 µM]	·	·	·
COc1ccccc1NC1=Nc2cccc3cccc1c23	7%	0%	?	-2	-28%	26µM*
C[C@H](CO)N1C[C@H](C)[C@@H](CN(C)Cc2ccc(Cl)c(Cl)c2)Oc2c(NC(=O)CCC(F)(F)F)cccc2C1=O	-23%	-2%	-29%	-1	18µM*	-14%
CCN(CC)c1ccc(NC(=O)c2cnc3ccccn3c2=O)c(C)c1	6%	0%	?	24	2.9µM*	-19%
CCCC1N=C2c3ccccc3N=C(SCC(=O)Nc3cc(OC)cc(OC)c3)N2C1=O (centres undefined)	·	·	?	3	·	·
Cc1cccc(Cc2c(C)nc3c(-c4ccccc4)c(C)[nH]n3c2=O)c1	-13%	1%	0%	-10	5.8µM*	?
CCOC(=O)C1CCN(C(=O)c2oc3ccc(S(=O)(=O)N4CC(C)CC(C)C4)cc3c2C)CC1 (centres undefined)	-3%	0%	3%	-1	18µM*	?
O=C(OCc1ccccc1)N1CCC2CC1c1cc(N3CCNCC3)ccc12 (centres undefined)	-14%	6%	-24%	-31*	·	·
Cc1ccc(-c2nc3cnccn3c2NCCC(=O)NCc2ccco2)cc1	·	·	50µM*	·	·	·
COc1cc(C(C)=O)ccc1OCC(O)CN1CCN(c2ccc(C)cc2C)CC1 (centres undefined)	4%	0%	-2%	-1	3%	7%
CCOC(=O)N1CCN(C(=O)c2ccc(Oc3ccc([N+](=O)[O-])cc3)cc2)CC1	-4%	4%	-4%	-5	26µM*	-9%

Screening data: PubChem BioAssay, National Center for Advancing Translational Sciences (NCATS)
